Data published in PubChem BioAssay AID1159580 (chemical genetic matrix, 2015).
The whole screen tested about 5,500 compounds, of which about 2,000 (36%) were called active. About 18% were inconclusive and are not listed. No stated cut-off is given here; in the data, active means normalized growth mostly below about 0.91 (no sharp cut-off); inconclusive means no clear call, values can overlap the other calls; inactive means mostly above about 0.92. The list shows a part of the results.

Assay: chemical genetic growth profiling, strain panel (AID 1159580);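 further: tested at 20 µM; growth read once vehicle control cultures reached saturation at 30 °C; 1 = growth at the plate median or of vehicle wells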
Settings: growth OD

Measured: normalized growth

O=C(O)c1ccccc1OP(=O)(O)O
inactive: S. cerevisiae deletion strains, locus YJR066W, strain TOR1, stronger effect = lower value 0.875 | S. cerevisiae deletion strains, locus YKL009W, strain mrt4, stronger effect = lower value 0.997 | S. cerevisiae deletion strains, locus YKL068W, stronger effect = lower value 0.988 | S. cerevisiae deletion strains, locus YKL085W, strain MDH1 (second series), stronger effect = lower value 0.986 | S. cerevisiae deletion strains, locus YKL085W, strain MDH1, stronger effect = lower value 0.986 | S. cerevisiae deletion strains, locus YKL160W, strain elf1, stronger effect = lower value 0.981 | S. cerevisiae deletion strains, locus YKL190W, strain CNB1, stronger effect = lower value 1 | S. cerevisiae deletion strains, locus YKR001C, strain vps1, stronger effect = lower value 0.984 | S. cerevisiae deletion strains, locus YKR026C, strain gcn3, stronger effect = lower value 1.01 | S. cerevisiae deletion strains, locus YKR091W, strain srl3, stronger effect = lower value 1 | S. cerevisiae deletion strains, locus YLL001W, strain dnm1, stronger effect = lower value 1.03 | S. cerevisiae deletion strains, locus YLL026W, stronger effect = lower value 1 | S. cerevisiae deletion strains, locus YLL041C, strain sdh2, stronger effect = lower value 0.992 | S. cerevisiae deletion strains, locus YLR027C, strain aat2, stronger effect = lower value 1 | S. cerevisiae deletion strains, locus YLR039C, strain RIC1, stronger effect = lower value 1.01 | S. cerevisiae deletion strains, locus YLR058C, strain SHM2, stronger effect = lower value 1.02 | S. cerevisiae deletion strains, locus YLR102C, strain apc9, stronger effect = lower value 0.992 | S. cerevisiae deletion strains, locus YLR113W, strain HOG1, stronger effect = lower value 0.967 | S. cerevisiae deletion strains, locus YLR221C, strain rsa3, stronger effect = lower value 0.995 | S. cerevisiae deletion strains, locus YLR258W, strain gsy2, stronger effect = lower value 1.02 | S. cerevisiae deletion strains, locus YLR262C, strain YPT6 (second series), stronger effect = lower value 0.995 | S. cerevisiae deletion strains, locus YLR262C, strain YPT6, stronger effect = lower value 1.05 | S. cerevisiae deletion strains, locus YLR268W, strain sec22, stronger effect = lower value 1.01 | S. cerevisiae deletion strains, locus YLR320W, strain mms22, stronger effect = lower value 1.02 | S. cerevisiae deletion strains, locus YLR330W, strain CHS5, stronger effect = lower value 1.01 | S. cerevisiae deletion strains, locus YLR342W, strain FKS1 (second series), stronger effect = lower value 1 | S. cerevisiae deletion strains, locus YLR342W, strain FKS1, stronger effect = lower value 1 | S. cerevisiae deletion strains, locus YLR357W, strain rsc2, stronger effect = lower value 1.03 | S. cerevisiae deletion strains, locus YLR370C, strain arc18, stronger effect = lower value 1.01 | S. cerevisiae deletion strains, locus YLR371W, strain rom2, stronger effect = lower value 0.987 | S. cerevisiae deletion strains, locus YLR384C, strain iki3, stronger effect = lower value 1.01 | S. cerevisiae deletion strains, locus YLR418C, strain cdc73, stronger effect = lower value 0.994 | S. cerevisiae deletion strains, locus YML016C, strain PPZ1, stronger effect = lower value 1.01 | S. cerevisiae deletion strains, locus YML032C, strain rad52, stronger effect = lower value 0.997 | S. cerevisiae deletion strains, locus YML120C, strain ndi1, stronger effect = lower value 1 | S. cerevisiae deletion strains, locus YML124C, strain tub3, stronger effect = lower value 0.996 | S. cerevisiae deletion strains, locus YMR058W, strain fet3, stronger effect = lower value 1.01 | S. cerevisiae deletion strains, locus YMR078C, strain ctf18, stronger effect = lower value 0.988 | S. cerevisiae deletion strains, locus YMR125W, strain sto1, stronger effect = lower value 1.02 | S. cerevisiae deletion strains, locus YMR129W, stronger effect = lower value 1 | S. cerevisiae deletion strains, locus YMR205C, strain PFK2, stronger effect = lower value 1.03 | S. cerevisiae deletion strains, locus YMR223W, strain ubp8, stronger effect = lower value 0.993 | S. cerevisiae deletion strains, locus YMR231W, strain pep5, stronger effect = lower value 1 | S. cerevisiae deletion strains, locus YMR263W, strain SAP30, stronger effect = lower value 1.02 | S. cerevisiae deletion strains, locus YMR307W, strain GAS1, stronger effect = lower value 1 | S. cerevisiae deletion strains, locus YNL067W, strain RPL9B, stronger effect = lower value 1.01 | S. cerevisiae deletion strains, locus YNL071W, strain lat1, stronger effect = lower value 1.01 | S. cerevisiae deletion strains, locus YNL183C, strain NPR1, stronger effect = lower value 0.872 | S. cerevisiae deletion strains, locus YNL209W, strain ssb2, stronger effect = lower value 1 | S. cerevisiae deletion strains, locus YNL233W, strain BNI4, stronger effect = lower value 1.02 | S. cerevisiae deletion strains, locus YNL248C, strain rpa49, stronger effect = lower value 0.971 | S. cerevisiae deletion strains, locus YNL250W, strain rad50, stronger effect = lower value 0.983 | S. cerevisiae deletion strains, locus YNL271C, strain bni1, stronger effect = lower value 0.981 | S. cerevisiae deletion strains, locus YNL298W, strain CLA4, stronger effect = lower value 0.982 | S. cerevisiae deletion strains, locus YNL307C, strain MCK1, stronger effect = lower value 0.986 | S. cerevisiae deletion strains, locus YNL322C, strain KRE1 (second series), stronger effect = lower value 0.983 | S. cerevisiae deletion strains, locus YNR049C, strain mso1, stronger effect = lower value 1 | S. cerevisiae deletion strains, locus YNR052C, strain pop2, stronger effect = lower value 0.999 | S. cerevisiae deletion strains, locus YOL006C, strain TOP1, stronger effect = lower value 1.03 | S. cerevisiae deletion strains, locus YOL012C, strain htz1 0.778 | S. cerevisiae deletion strains, locus YOL147C, strain pex11, stronger effect = lower value 1 | S. cerevisiae deletion strains, locus YOR001W, strain rrp6, stronger effect = lower value 0.976 | S. cerevisiae deletion strains, locus YOR061W, strain CKA2, stronger effect = lower value 1.01 | S. cerevisiae deletion strains, locus YOR069W, strain VPS5, stronger effect = lower value 1.01 | S. cerevisiae deletion strains, locus YOR070C, strain gyp1, stronger effect = lower value 0.998 | S. cerevisiae deletion strains, locus YOR080W, strain dia2, stronger effect = lower value 1.01 | S. cerevisiae deletion strains, locus YOR083W, strain WHI5, stronger effect = lower value 0.969 | S. cerevisiae deletion strains, locus YOR106W, strain vam3, stronger effect = lower value 0.983 | S. cerevisiae deletion strains, locus YOR136W, strain idh2, stronger effect = lower value 0.994 | S. cerevisiae deletion strains, locus YOR144C, strain elg1, stronger effect = lower value 0.991 | S. cerevisiae deletion strains, locus YOR184W, strain ser1, stronger effect = lower value 1 | S. cerevisiae deletion strains, locus YOR231W, strain MKK1, stronger effect = lower value 0.981 | S. cerevisiae deletion strains, locus YOR265W, strain rbl2, stronger effect = lower value 0.997 | S. cerevisiae deletion strains, locus YOR270C, strain vph1, stronger effect = lower value 1.01 | S. cerevisiae deletion strains, locus YOR290C, strain snf2, stronger effect = lower value 0.983 | S. cerevisiae deletion strains, locus YOR316C, strain cot1, stronger effect = lower value 0.99 | S. cerevisiae deletion strains, locus YPL051W, strain arl3, stronger effect = lower value 0.991 | S. cerevisiae deletion strains, locus YPL055C, strain LGE1, stronger effect = lower value 1.03 | S. cerevisiae deletion strains, locus YPL078C, strain atp4, stronger effect = lower value 0.968 | S. cerevisiae deletion strains, locus YPL106C, strain sse1, stronger effect = lower value 1.01 | S. cerevisiae deletion strains, locus YPL240C, strain hsp82, stronger effect = lower value 1 | S. cerevisiae deletion strains, locus YPL241C, strain CIN2, stronger effect = lower value 1.01 | S. cerevisiae deletion strains, locus YPL256C, strain CLN2, stronger effect = lower value 0.948 | S. cerevisiae deletion strains, locus YPR119W, strain clb2, stronger effect = lower value 0.993 | S. cerevisiae deletion strains, locus YPR141C, strain kar3, stronger effect = lower value 0.98 | S. cerevisiae deletion strains, locus YPR163C, strain tif3, stronger effect = lower value 0.989 | S. cerevisiae deletion strains, locus YPR167C, strain met16, stronger effect = lower value 0.986 | S. cerevisiae deletion strains, strain wtn01, stronger effect = lower value 1.02 | S. cerevisiae strains, strain wild type, stronger effect = lower value 1.01
